# Experimental data taken from the supplement of paper PMC6555819.
# Legend:
# Experiment in all cases: PBM binding z-score (relative to random genomic background probes); higher = stronger binding; sequences stand for … in GC…GCGATTGACAGCGTAGAATGAAGG
# [1] = system: RARb homodimer (NR concentration 270 nM)
# Outline: (§1)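 Ligand-free nuclear receptor dimers were bound for 1 h to custom Agilent 4×180K protein-binding microarrays. Detection used antibodies against each partner (one per run). Binding z-scores rest on regression-normalized fluorescence, with random background probes as the reference.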
# [2] = system: RARg:RXRa (NR concentration 270 nM, RXRa partner concentration 90 nM)
# Outline: as §1
# [3] = system: RARg homodimer (NR concentration 270 nM)
# Outline: as §1
# [4] = system: RXRa DBDmut IVT, anti-RXR (DBD mutation: RXRa K156A/R161A, NR concentration 90 nM)
# Outline: as §1
# [5] = system: RXRa homodimer (NR concentration 180 nM)
# Outline: as §1
# [6] = system: THRa:RXRa (NR concentration 90 nM, RXRa partner concentration 90 nM)
# Outline: as §1
# [7] = system: THRa homodimer (NR concentration 90 nM)
# Outline: as §1
# [8] = system: VDR homodimer (NR concentration 270 nM)
# Outline: as §1
Sequence,PBM binding z-score [1],PBM binding z-score [2],PBM binding z-score [3],PBM binding z-score [4],PBM binding z-score [5],PBM binding z-score [6],PBM binding z-score [7],PBM binding z-score [8]
ATCTCTAGGTAACAAGTTCCGTGAAAGAGAGGAC,0.549,0.357,0.586,-0.202,0.164,0.983,0.899,0.475
CATACTGGGCCATTCAGAGGTCATTGATCATATG,4.15,4.52,3.48,1.39,3.85,3.21,1.4,3.67
GCAACGAGGGCATTCGAGTTGATAGCATGGCGAT,0.663,0.926,1.45,3.01,0.65,3.31,-0.513,3.27
ATCTCTAGGTAAAACTCAGTTCAGTGAAGAACGC,0.751,0.623,0.586,0.726,0.153,1.18,0.901,2.13
CCTACTGGGCTACGAAAGGTCATTGATTCAGTGA,4.59,4.54,4.54,0.401,5.27,3.44,0.738,2.02
ACTCGCAGGCCAAGTTTGGGTCACTCAAACAAAG,2.5,2.65,1.73,0.0285,0.756,2.72,1.1,0.548
TGTGCTAGGTCAGTTGGTCAGCTAACGAGCTGCC,2.66,2.6,3.48,-0.535,0.793,1.14,-0.0529,-0.504
TCATATAGGTACAAGGTGAAAGTCGGTGTGGTAA,1.38,0.762,0.453,2.04,1.33,1.91,1.51,0.703
CCTACTGGGCCAAAAAGGTCATAGATGCCGATAA,4.35,4.63,4.54,0.263,5.22,3.08,0.589,2
CCTTACGCGTCACTCCAGGTTATAGCATCGGAGT,0.704,0.409,0.416,0.6,0.294,2.62,1.07,0.782
ATATGTAGGTTACATCCGGGTCATGCAGGCTATG,2.93,3.76,2.25,0.707,3.4,4,2.29,1.76
GCGACTGGGGCAAAGCAGGTTACCATTAGGTTGG,0.874,0.369,0.722,-0.196,0.428,2.77,-0.429,-0.578
TTACCAAGGTGAGCTGAGGTAGTTGATCCAACTC,0.264,-0.0541,0.00581,-0.913,-0.0499,3.02,0.0435,-0.88
TCTTGTAGACCAAGCAGGTTAAGAAAGCCTGAGT,0.377,0.0625,-0.186,0.787,0.346,0.395,-0.407,0.173
ACTATTAGTTGAGACGAGGGCAACTGATAGGTTG,1.19,0.865,0.97,0.568,0.797,2.41,0.298,0.702
TTACCAAGGTGAGCTGAGGTCGTTGATCCAACTC,1.78,1.24,1.11,0.206,1.53,4.79,1.88,2.5
CCTTACGGGTCAAGGGTATAGCACGGGTGGTACG,3.17,4.8,4.86,0.672,5.32,2.38,0.0653,0.904
TTTATTAGTTGAAGGGCAACCGACGAGTCCGTTT,1.42,0.781,0.783,0.859,0.628,0.408,0.198,1.91
ATCTCTCGGTAAAGATAGTTCAGTGAATGCAAAT,1.07,0.757,0.753,-0.259,0.154,0.376,0.031,0.334

Sequence,PBM binding z-score [1],PBM binding z-score [2],PBM binding z-score [3],PBM binding z-score [4],PBM binding z-score [5],PBM binding z-score [6],PBM binding z-score [7],PBM binding z-score [8]
TCATATAGGTAAAAGTGAAAGTCGAACGATATGA,-0.485,0.288,0.384,0.791,0.523,-0.171,-0.456,-0.103
CCTTACGGGTCAATGACAGGTTATAGCATTTGGA,3.12,5.64,4.22,1.9,4.58,2.59,-0.0254,1.18
CCTTACGGGTCACTGACTGGTTATAGCATTTGGA,3.06,5.04,4.61,1.84,4.93,2.52,0.498,1.03
AGACTGAGGTTATTAAGATCAGGGAATTGCGGTC,0.996,1.13,0.72,1.53,1.54,1.91,0.441,0.749
TCCAGTTGGTCACGGAGGTCACACACGACGGGTA,4.6,4.87,4.79,1.11,4.8,3.84,2.09,2.65
GCTGCTAGGTCATCTGATGGTCAGCTAAAGCTCG,3.52,5.15,4.96,2,2.79,2.97,0.735,0.443
AGAATGAGGTTATTCGTAGATCAGGGAAGAAAGT,0.677,1.86,0.782,2.5,2.29,2.32,0.475,1.07
GCGACTGGGGCATCAGCAGGATACCATAACTTAA,-0.0166,-0.0136,0.464,-0.418,-0.172,0.271,-0.673,-0.734
TCTACCAGGCCAGAGGGTCACTCAAGAGGTACGG,3,3.03,2.46,0.518,2.92,1.93,0.581,0.936
CGTCCAAGGTCAGCAGGTCAGTCAAAGCGACGTG,5,6.35,7.05,2.69,4.85,3.74,2.35,2.03
CCAGACAGGTGAGAAGGTAACTCTGCCTCGATTA,0.53,0.418,0.366,0.11,0.281,0.348,0.0664,-0.0879
TGATATAGGTAAATGCTAGGTGAAAGTCCGATCT,0.551,0.276,0.33,-0.331,0.453,1.18,0.59,-0.0449
CAAACTAGGTCACCGGCAGGTCAAAGTCCGCATG,5.08,7.9,7.05,2.05,6.42,4.37,3.02,2.72
TAGCATAGGTCAGATCGGGCCAGTATACGCTATA,2.53,3.8,3.77,-0.503,2.97,4.24,-1.1,-0.438
TCTTGCAGATCAGCAGGTTAAGAAAGCTGGCCAA,-0.126,-0.0186,-0.618,-0.0927,0.33,0.0241,-0.879,-0.987
CGTCCAAGGTCAATGCTAGGTCAGTGGAAGCATT,4.74,7.51,6.88,3.57,4.86,4.32,2.84,3.57
GCTATGAGTTGAAAGGGCAACCGAATGATTCTCG,2.14,2.06,1.7,1.93,2.78,1.17,-0.184,0.754
TAGCCTAGGTCATTCAGGGGCCCGTATAGAAAGC,2.42,4.22,3.89,1.39,2.77,3.61,0.839,1.32
ACAATTAGTTGACTTAGGGCAACCGATACGACGC,1.03,0.677,0.936,0.628,0.455,1.37,0.444,0.709

Sequence,PBM binding z-score [1],PBM binding z-score [2],PBM binding z-score [3],PBM binding z-score [4],PBM binding z-score [5],PBM binding z-score [6],PBM binding z-score [7],PBM binding z-score [8]
CAGCCTAGGTCAGGGCAAGTATAGGAGGAACGTT,2.89,3.37,4.42,0.0937,2.07,2.2,0.481,-0.0774
TAGCCTAGGTCTTGGGCCAGTATACCACGCGAAC,0.192,-0.191,-0.198,-0.835,-0.0837,0.0232,0.0319,-0.506
ATATGTAGGTTACATCCGGGTCATTCCGGCTATG,2.71,3.56,2.07,1.21,2.92,3.61,2.3,2.99
CGTCCAAGGTCAAGATCAGTGAAAGAGACTCGAA,3.53,5.63,6.45,3.61,5.54,3.58,1.84,1.6
ACTTACGAGTCAACGAGGTTATAGCACGCGTATA,0.874,1.07,0.785,0.637,1.59,2.04,0.474,0.877
GCTTACGGGTCAAAGGTTATCGCATGAATAGAAT,3.45,7.02,5.01,2.6,9.64,3.98,0.155,1.59
GCTGCTAGCTCAGGTTGGTCAGCTAACGGGTACG,-0.467,-0.618,-0.751,-0.375,-1.02,-0.615,-0.751,-0.32
CGAACTAGGTCATACAGGACAGTGAATACATTGA,2.68,3.77,4.03,2.32,2.68,2.83,1.2,1.57
CGAACTAGGTCATTGCCAGGACAGTGAATAGTAA,2.72,4.1,4.21,2.5,2.73,3.32,1.54,1.49
AGTCAAAGTTCATCGAGGTAACGTAAGATATGCT,4.15,5.57,6.25,4.45,4.87,3.97,1.19,5.6
CCTGCTTGGTCAATGGTCAGCTAAAGCAGCTCGC,0.507,-0.324,0.0947,0.0969,-0.389,-0.501,-0.238,-0.585
AGAATGAGGTTATACGTAGCTCAGGGAAGAAAGT,0.301,1.29,0.944,1.7,1.86,1.81,0.226,0.643
CGTCCAAGGTCATAGGTGGTCAGTGAAGACAGAT,4.26,5.65,5.75,3.99,5.94,4.18,2.79,3.02
ACTACAGGGTCACTAGGCCAGAGTAGGTACGAAT,3.08,4.68,4.59,2.54,4.84,3.33,0.948,1.82
TCTCGGAAGACACGAAGGTCAGAGCTTTCCAGAG,3.02,1.39,1.67,0.484,1.61,1.09,-0.118,0.195
CCTTACGGGTCAAGAGGTTATAGCACGACGAGCG,3.87,6.11,4.75,0.748,6.11,2.92,0.0618,1.17
CCTACTGGACCATCAGGTCATTGATATCAACGTT,2.7,1.67,1.56,1.08,1.37,3.38,3.78,2.38
CCTCGGAGGACAGAAGGTCAGTGCTGTCCGCTTT,3.69,3.14,3.23,0.236,1.25,1.88,-0.0278,0.261
